# Measured values from PubChem BioAssay (EPA / NIEHS).
# Results filed as inconclusive are left out. The source made the active and inactive calls. Rule for the calls: active = hit-call score of the fitted dose curve at least 0.9, where 1 is the maximum; inconclusive = response in the unintended direction; inactive = score below 0.9.
# How the values were obtained:
# [1] = biological target: human Acetylcholinesterase (AChE), ACHE (gene 43) (UniProt P22303); assay: NVS_ENZ_hAChE: NovaScreen (NVS) Enzymatic Assay for human Acetylcholinesterase (AChE) (AID 2283129)
# Sequence of human Acetylcholinesterase (AChE), ACHE (gene 43) (P22303 whole entry, looked up): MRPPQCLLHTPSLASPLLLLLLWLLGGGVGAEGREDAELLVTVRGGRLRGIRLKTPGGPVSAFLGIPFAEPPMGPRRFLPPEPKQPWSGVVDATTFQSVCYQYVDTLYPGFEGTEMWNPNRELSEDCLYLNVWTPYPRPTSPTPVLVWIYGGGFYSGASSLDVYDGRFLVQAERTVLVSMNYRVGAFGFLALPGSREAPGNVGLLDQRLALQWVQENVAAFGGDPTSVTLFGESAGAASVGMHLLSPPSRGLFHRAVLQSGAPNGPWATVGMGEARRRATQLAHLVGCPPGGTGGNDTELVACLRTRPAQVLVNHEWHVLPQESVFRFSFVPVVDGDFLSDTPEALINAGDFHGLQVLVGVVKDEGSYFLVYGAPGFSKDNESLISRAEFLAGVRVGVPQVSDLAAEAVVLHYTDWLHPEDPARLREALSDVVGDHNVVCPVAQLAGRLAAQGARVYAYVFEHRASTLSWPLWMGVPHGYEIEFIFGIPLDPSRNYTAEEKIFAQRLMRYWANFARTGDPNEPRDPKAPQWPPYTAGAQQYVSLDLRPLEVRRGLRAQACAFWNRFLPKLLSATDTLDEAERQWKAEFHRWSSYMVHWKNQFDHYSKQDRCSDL
# In short: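 Cell-free colorimetric enzyme-activity assay; compounds read 0.33 hour after dosing, loss of signal vs DMSO baseline. Primary screen in duplicate at 25 uM single concentration, with active compounds retested in concentration series.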
# [2] = biological target: human Phosphatase and Tensin Homolog (PTEN), PTEN (gene 5728) (UniProt P60484); assay: NVS_ENZ_hPTEN: NovaScreen (NVS) Enzymatic Assay for human Phosphatase and Tensin Homolog (PTEN) (AID 2283203)
# Sequence of human Phosphatase and Tensin Homolog (PTEN), PTEN (gene 5728) (P60484 whole entry, looked up): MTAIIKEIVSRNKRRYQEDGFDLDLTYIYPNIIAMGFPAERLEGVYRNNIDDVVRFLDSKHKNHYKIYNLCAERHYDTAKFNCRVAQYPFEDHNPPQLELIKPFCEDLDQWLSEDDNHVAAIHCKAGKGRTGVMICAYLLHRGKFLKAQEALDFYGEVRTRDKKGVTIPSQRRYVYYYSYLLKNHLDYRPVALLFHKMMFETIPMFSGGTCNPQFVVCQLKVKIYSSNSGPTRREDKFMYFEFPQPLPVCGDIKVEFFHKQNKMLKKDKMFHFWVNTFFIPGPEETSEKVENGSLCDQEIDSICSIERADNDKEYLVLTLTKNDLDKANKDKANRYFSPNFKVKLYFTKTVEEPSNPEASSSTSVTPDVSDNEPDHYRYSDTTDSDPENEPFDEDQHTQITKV
# In short: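 Cell-free recombinant human PTEN with fluorescent substrate; product separated by electrophoretic mobility shift and read by fluorescence 1 h after dosing. Primary screen in duplicate at 25 uM, actives followed in concentration series versus DMSO.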
# [3] = biological target: rat Acetylcholinesterase (AChE), Ache (gene 83817) (UniProt P37136); assay: NVS_ENZ_rAChE: NovaScreen (NVS) Enzymatic Assay for rat Acetylcholinesterase (AChE) (AID 2283233)
# Sequence of rat Acetylcholinesterase (AChE), Ache (gene 83817) (P37136 whole entry, looked up): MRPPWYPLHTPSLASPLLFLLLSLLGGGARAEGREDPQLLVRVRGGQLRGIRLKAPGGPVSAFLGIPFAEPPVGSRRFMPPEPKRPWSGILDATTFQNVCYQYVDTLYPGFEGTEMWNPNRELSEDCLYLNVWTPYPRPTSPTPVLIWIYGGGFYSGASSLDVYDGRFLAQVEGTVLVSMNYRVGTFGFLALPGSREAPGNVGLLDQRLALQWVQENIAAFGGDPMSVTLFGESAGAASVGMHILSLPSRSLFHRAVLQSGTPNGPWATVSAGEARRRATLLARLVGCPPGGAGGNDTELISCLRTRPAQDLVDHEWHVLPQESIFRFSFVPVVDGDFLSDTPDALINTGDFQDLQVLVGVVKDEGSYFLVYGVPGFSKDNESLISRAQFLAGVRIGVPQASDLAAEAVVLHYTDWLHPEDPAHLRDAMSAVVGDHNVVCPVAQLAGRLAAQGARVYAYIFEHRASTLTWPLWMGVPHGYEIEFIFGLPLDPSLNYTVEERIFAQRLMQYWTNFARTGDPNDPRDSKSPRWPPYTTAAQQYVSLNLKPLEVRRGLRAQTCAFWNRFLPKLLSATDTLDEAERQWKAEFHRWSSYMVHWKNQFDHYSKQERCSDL
# In short: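 Rat brain membrane acetylcholinesterase activity measured colorimetrically 0.33 h after compound addition, loss of signal relative to DMSO. Primary screen in duplicate at 25 uM; actives re-run as concentration-response with 50 uM top concentration.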
# [4] = tested on: rat Monoamine Oxidase, MAO-A, Central (MAOAC), gene 29253; assay: NVS_ENZ_rMAOAC: NovaScreen (NVS) Enzymatic Assay for rat Monoamine Oxidase, MAO-A, Central (MAOAC) (AID 2283243);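 note: potency refers to inhibition seen as signal drop below DMSO baseline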
# In short: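 Rat brain tissue extract used as enzyme source in a cell-free radiometric assay, read by scintillation counting 1.5 hours after dosing. Loss of signal relative to DMSO baseline scored; primary screen at 25 uM in duplicate, actives followed up in concentration series.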
# [5] = biological target: human AMP-activated Protein Kinase, alpha 1 (AMPKa1), PRKAA1 (gene 5562) (UniProt Q13131); assay: NVS_ENZ_hAMPKa1: NovaScreen (NVS) Enzymatic Assay for human AMP-activated Protein Kinase, alpha 1 (AMPKa1) (AID 2283130)
# Sequence of human AMP-activated Protein Kinase, alpha 1 (AMPKa1), PRKAA1 (gene 5562) (Q13131 whole entry, looked up): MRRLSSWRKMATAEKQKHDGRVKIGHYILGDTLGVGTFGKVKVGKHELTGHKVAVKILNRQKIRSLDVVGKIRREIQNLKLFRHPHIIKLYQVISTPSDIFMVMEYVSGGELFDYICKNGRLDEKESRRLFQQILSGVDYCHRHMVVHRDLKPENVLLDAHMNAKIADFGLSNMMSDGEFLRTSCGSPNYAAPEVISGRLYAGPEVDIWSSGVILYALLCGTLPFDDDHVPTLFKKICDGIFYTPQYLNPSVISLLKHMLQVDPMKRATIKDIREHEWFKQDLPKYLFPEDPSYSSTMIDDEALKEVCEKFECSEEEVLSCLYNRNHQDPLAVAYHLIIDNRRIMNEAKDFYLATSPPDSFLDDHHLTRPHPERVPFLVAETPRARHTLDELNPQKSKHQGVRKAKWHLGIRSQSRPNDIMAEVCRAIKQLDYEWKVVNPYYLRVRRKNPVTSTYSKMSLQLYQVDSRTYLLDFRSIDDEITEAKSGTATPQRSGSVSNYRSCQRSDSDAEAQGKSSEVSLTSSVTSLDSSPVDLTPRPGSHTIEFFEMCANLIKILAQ
# In short: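 Recombinant human AMPKα1 activity was measured cell-free by fluorescent substrate conversion with electrophoretic mobility-shift separation, 1 h after dosing. Duplicate single-point screening was at 25 uM; actives (≥30% inhibition) were retested in concentration-response up to 50 uM.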
# [6] = biological target: human Ephrin type-A Receptor 2 (EphA2), EPHA2 (gene 1969) (UniProt P29317); assay: NVS_ENZ_hEphA2: NovaScreen (NVS) Enzymatic Assay for human Ephrin type-A Receptor 2 (EphA2) (AID 2283155)
# Sequence of human Ephrin type-A Receptor 2 (EphA2), EPHA2 (gene 1969) (P29317 whole entry, looked up): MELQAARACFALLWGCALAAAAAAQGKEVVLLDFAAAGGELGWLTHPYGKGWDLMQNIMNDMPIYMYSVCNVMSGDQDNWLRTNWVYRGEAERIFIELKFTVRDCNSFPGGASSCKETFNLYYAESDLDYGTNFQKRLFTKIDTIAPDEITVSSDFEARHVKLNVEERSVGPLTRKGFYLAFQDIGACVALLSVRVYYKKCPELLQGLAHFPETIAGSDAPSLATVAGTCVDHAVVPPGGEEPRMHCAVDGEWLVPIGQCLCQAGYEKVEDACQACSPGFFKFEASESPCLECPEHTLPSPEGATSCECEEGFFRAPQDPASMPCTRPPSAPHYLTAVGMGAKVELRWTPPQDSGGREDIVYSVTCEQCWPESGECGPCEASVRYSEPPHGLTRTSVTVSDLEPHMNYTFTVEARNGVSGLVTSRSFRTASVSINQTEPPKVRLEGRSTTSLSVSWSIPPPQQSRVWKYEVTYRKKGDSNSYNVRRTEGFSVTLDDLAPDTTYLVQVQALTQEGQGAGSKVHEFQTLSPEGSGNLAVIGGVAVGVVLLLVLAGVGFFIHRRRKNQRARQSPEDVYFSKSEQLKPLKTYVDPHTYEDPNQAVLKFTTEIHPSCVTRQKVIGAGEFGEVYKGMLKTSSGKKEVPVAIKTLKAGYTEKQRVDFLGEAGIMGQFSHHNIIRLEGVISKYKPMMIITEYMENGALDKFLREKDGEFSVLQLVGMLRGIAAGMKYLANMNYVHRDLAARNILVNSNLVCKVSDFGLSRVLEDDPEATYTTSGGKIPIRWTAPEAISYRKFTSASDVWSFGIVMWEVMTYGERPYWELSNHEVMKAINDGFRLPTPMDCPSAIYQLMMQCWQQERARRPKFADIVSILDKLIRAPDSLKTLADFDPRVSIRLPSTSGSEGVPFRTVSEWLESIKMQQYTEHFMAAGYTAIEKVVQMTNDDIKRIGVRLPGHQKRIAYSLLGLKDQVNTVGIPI
# In short: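 Cell-free recombinant EphA2 kinase with specific substrate, 1 h, fluorescence with electrophoretic mobility-shift separation of substrate and product. Primary screen at 25 uM in duplicate; hits retested in singleton concentration-response up to 50 uM, referenced to DMSO.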
# [7] = biological target: human Fibroblast Growth Factor Receptor 1 (FGFR1), FGFR1 (gene 2260) (UniProt P11362); assay: NVS_ENZ_hFGFR1: NovaScreen (NVS) Enzymatic Assay for human Fibroblast Growth Factor Receptor 1 (FGFR1) (AID 2283159)
# Sequence of human Fibroblast Growth Factor Receptor 1 (FGFR1), FGFR1 (gene 2260) (P11362 whole entry, looked up): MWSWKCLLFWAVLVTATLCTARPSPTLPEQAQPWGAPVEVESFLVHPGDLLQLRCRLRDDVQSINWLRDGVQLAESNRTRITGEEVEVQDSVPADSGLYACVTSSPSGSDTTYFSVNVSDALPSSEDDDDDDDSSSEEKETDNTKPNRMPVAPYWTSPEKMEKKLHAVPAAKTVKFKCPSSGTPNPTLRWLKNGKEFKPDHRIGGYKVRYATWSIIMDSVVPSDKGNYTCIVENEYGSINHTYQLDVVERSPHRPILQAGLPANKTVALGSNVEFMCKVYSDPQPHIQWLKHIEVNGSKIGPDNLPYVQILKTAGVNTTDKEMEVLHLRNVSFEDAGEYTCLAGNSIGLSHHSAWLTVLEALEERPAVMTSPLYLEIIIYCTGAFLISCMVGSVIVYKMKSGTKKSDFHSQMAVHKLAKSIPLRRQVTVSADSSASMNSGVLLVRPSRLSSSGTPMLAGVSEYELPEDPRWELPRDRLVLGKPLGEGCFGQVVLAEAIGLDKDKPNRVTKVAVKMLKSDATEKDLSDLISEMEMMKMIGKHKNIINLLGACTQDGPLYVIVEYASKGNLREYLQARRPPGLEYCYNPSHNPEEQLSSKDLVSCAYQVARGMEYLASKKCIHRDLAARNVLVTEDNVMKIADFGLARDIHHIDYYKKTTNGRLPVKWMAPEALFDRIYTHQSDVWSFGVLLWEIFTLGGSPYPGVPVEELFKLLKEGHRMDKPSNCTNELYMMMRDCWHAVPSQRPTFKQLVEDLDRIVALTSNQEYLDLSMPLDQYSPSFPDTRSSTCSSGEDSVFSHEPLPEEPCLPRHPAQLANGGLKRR
# In short: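 Cell-free recombinant kinase with fluorescent substrate, product separated by electrophoretic mobility shift; read 1 hour after dosing, loss of signal relative to DMSO. Initial screen in duplicate at 25 uM, actives followed in concentration series.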
# [8] = biological target: Protein deacetylase HDAC6 (Homo sapiens) (UniProt Q9UBN7); assay: NVS_ENZ_hHDAC6: NovaScreen (NVS) Enzymatic Assay for human Histone Deacetylase 6 (HDAC6) (AID 2283164)
# In short: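 Recombinant human HDAC6 with fluorescent substrate, 1 h; product separated from substrate by electrophoretic mobility shift. Primary screen in duplicate at 25 uM; actives retested singly in concentration-response up to 50 uM, fitted relative to DMSO.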
# [9] = biological target: human MET Proto-Oncogene, Receptor Tyrosine Kinase (MET), MET (gene 4233) (UniProt P08581); assay: NVS_ENZ_hMet: NovaScreen (NVS) Enzymatic Assay for human MET Proto-Oncogene, Receptor Tyrosine Kinase (MET) (AID 2283180)
# In short: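 Cell-free MET kinase assay using recombinant protein and fluorescent substrate, with mobility-shift separation; read 1 h after dosing. Primary duplicate at 25 uM; actives in singleton concentration-response to 50 uM maximum. Signal loss versus DMSO.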
# PPP2CA (gene 5515) = PPP2CA (gene 5515) (UniProt P67775); assay: NVS_ENZ_hPPP2CA: NovaScreen (NVS) Enzymatic Assay for human Protein Phosphatase 2 Aatalytic subunit Alpha (PPP2CA) (AID 2283199)
# In short: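 Recombinant human PPP2CA with fluorescent substrate; product separated from substrate by electrophoretic mobility shift, read 1.33 h after dosing. Duplicate single-point at 25 uM, then singleton concentration-response up to 50 uM; loss of signal versus DMSO.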
# [10] = biological target: human Raf-1 Proto-Oncogene, serine/threonine Kinase (RAF1), RAF1 (gene 5894) (UniProt P04049); assay: NVS_ENZ_hRAF1: NovaScreen (NVS) Enzymatic Assay for human Raf-1 Proto-Oncogene, serine/threonine Kinase (RAF1) (AID 2283216)
# Sequence of human Raf-1 Proto-Oncogene, serine/threonine Kinase (RAF1), RAF1 (gene 5894) (P04049 whole entry, looked up): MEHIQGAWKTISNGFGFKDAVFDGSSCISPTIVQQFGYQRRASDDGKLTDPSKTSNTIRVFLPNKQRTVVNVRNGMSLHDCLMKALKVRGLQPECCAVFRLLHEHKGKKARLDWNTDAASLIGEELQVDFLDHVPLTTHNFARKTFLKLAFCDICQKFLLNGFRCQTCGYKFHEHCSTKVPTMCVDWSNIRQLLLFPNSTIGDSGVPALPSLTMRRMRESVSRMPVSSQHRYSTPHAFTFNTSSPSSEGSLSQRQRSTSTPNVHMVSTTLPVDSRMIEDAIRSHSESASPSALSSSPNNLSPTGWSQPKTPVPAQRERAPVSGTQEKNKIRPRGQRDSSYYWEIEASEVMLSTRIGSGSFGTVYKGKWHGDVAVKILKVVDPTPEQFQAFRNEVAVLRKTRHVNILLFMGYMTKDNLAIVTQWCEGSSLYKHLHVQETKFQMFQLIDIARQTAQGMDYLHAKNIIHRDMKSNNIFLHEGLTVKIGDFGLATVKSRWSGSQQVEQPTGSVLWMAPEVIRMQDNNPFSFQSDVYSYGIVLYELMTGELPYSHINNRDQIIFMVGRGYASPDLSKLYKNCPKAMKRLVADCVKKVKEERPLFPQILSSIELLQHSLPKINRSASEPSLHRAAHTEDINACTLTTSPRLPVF
# In short: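 Cell-free recombinant kinase with specific fluorescent substrate, product separated by electrophoretic mobility shift; read 1 h after dosing. Primary screen at 25 uM in duplicate; hits then run in concentration-response up to 50 uM, fitted as loss of signal versus DMSO.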
# [11] = biological target: human Tyrosine Protein Kinase Receptor Tie-2 (Tie2), TEK (gene 7010) (UniProt Q02763); assay: NVS_ENZ_hTie2: NovaScreen (NVS) Enzymatic Assay for human Tyrosine Protein Kinase Receptor Tie-2 (Tie2) (AID 2283225)
# In short: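 Recombinant human Tie2 kinase activity was read cell-free by fluorescence with electrophoretic mobility shift, 1 hour after dosing. The screen used 25 uM in duplicate, then concentration-response up to 50 uM. Signal loss was scored against DMSO.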
# [12] = biological target: human Mitogen-Activated Protein Kinase 1 (MAPK 1), MAPK1 (gene 5594) (UniProt P28482); assay: NVS_ENZ_hMAPK1: NovaScreen (NVS) Enzymatic Assay for human Mitogen-Activated Protein Kinase 1 (MAPK 1) (AID 2283175)
# In short: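 Cell-free recombinant human MAPK1 enzymatic assay, fluorescence/electrophoretic mobility shift read at 1 h; loss of signal vs DMSO. Primary screen in duplicate at 25 uM; actives (e.g. ≥30% inhibition) run as concentration-response up to 50 uM.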
# [13] = biological target: human p21 Activated Kinase 4 (PAK4), PAK4 (gene 10298) (UniProt O96013); assay: NVS_ENZ_hPAK4: NovaScreen (NVS) Enzymatic Assay for human p21 Activated Kinase 4 (PAK4) (AID 2283189)
# In short: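 Cell-free recombinant human PAK4 activity assay; fluorescent substrate and product separated by electrophoretic mobility shift, read 1 h after dosing. Initially tested in duplicate at 25 uM, relative to DMSO baseline.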
# [14] = biological target: human Protein Tyrosine Phosphatase Non-receptor Type 2 (PTPN2), PTPN2 (gene 5771) (UniProt P17706); assay: NVS_ENZ_hPTPN2: NovaScreen (NVS) Enzymatic Assay for human Protein Tyrosine Phosphatase Non-receptor Type 2 (PTPN2) (AID 2283207)
# In short: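 Cell-free recombinant enzyme with fluorescent substrate, product separated by electrophoretic mobility shift; read 1 h after dosing. Primary screen single concentration (25 uM) in duplicate; actives followed in concentration series; loss of signal versus DMSO.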
# [15] = biological target: human Matrix Metalloproteinase-1 (MMP1), MMP1 (gene 4312) (UniProt P03956); assay: NVS_ENZ_hMMP1: NovaScreen (NVS) Enzymatic Assay for human Matrix Metalloproteinase-1 (MMP1) (AID 2283181)
# In short: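 Human MMP1 enzyme activity measured by fluorescence 1 h after dosing, cell-free, with a specific substrate. Screened in duplicate at 25 uM; hits (e.g. 30% inhibition) run in concentration-response up to 50 uM; loss of signal versus DMSO.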
# [16] = biological target: human Neonicotinoid receptor (NNR), CHRNA2 (gene 1135) (UniProt Q15822); assay: NVS_LGIC_hNNR_NBungSens: NovaScreen (NVS) Ligand-Gated Ion Channel Assay for human Neonicotinoid receptor (NNR) (AID 2283313)
# In short: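 Radioligand displacement on human neuroblastoma membranes, 2 h, filter-based scintillation counting. Primary screen in duplicate at 25 uM; chemicals passing threshold (e.g. 30% inhibition) run singleton concentration-response to 50 uM; loss of binding fitted versus DMSO.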
# Caspase-1 (Homo sapiens) = Caspase-1 (Homo sapiens) (UniProt P29466); assay: NVS_ENZ_hCASP1: NovaScreen (NVS) Enzymatic Assay for human Caspase 1 (CASP1) (AID 2283132)
# Sequence of Caspase-1 (Homo sapiens) (P29466 whole entry, looked up): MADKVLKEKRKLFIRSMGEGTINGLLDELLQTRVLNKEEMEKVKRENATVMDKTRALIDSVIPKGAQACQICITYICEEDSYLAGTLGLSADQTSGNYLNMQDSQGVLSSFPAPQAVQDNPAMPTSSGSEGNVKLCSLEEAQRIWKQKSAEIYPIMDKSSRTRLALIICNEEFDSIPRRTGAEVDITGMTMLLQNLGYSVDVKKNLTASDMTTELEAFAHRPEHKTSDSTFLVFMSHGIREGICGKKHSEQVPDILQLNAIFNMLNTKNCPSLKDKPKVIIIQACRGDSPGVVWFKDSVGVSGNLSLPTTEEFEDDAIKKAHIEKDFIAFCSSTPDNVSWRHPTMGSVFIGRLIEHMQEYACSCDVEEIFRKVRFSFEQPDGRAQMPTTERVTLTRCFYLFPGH
# In short: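 Cell-free enzymatic assay with E. coli-expressed recombinant protein; fluorescence intensity read 1 hour after dosing. Single-concentration duplicate screen at 25 uM, then concentration-response up to 50 uM; activity fitted relative to DMSO, loss of signal meaning inhibition.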
# [17] = tested on: guinea pig Atrionatriuretic Peptide Receptor A (ANPA), gene 100135578; assay: NVS_GPCR_gANPA: NovaScreen (NVS) G Protein-Coupled Receptor Assay for guinea pig Atrionatriuretic Peptide Receptor A (ANPA) (AID 2283291)
# In short: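 Radioligand binding to guinea pig cerebellar membranes was measured after 1 h by filter-based scintillation counting. Chemicals were tested in duplicate at 25 uM, with hits run in concentration-response to a maximum of 50 uM. Binding loss was fitted against DMSO.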
# [18] = biological target: human Caspase 2 (CASP2), CASP2 (gene 835) (UniProt P42575); assay: NVS_ENZ_hCASP2: NovaScreen (NVS) Enzymatic Assay for human Caspase 2 (CASP2) (AID 2283135)
# In short: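 E. coli-expressed enzyme in a cell-free protease assay, fluorescence read 1 h after dosing. Compounds at 25 uM in duplicate, with concentration-response up to 50 uM for hits; loss of signal against DMSO baseline.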
# [19] = biological target: human Aurora Kinase A - serine/threonine-protein Kinase 6 (AurA), AURKA (gene 6790) (UniProt O14965); assay: NVS_ENZ_hAurA: NovaScreen (NVS) Enzymatic Assay for human Aurora Kinase A - serine/threonine-protein Kinase 6 (AurA) (AID 2283142)
# In short: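 Cell-free enzymatic assay with human Aurora A, 1 hour after dosing. Fluorescent substrate turnover detected after electrophoretic mobility shift separation of substrate and product. Screened at 25 uM, actives retested in concentration-response up to 50 uM.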
compound,measurement,setting,value
CSC(=O)c1cccc2nnsc12,outcome,[1],inactive
same,outcome,[2],inactive
same,AC50,[3],1.32 µM (active)
same,AC50,[4],28.2 µM (active)
Cc1ccc(N)cc1O,outcome,[5],inactive
same,AC50,[6],18.1 µM (active)
same,outcome,[7],inactive
same,outcome,[8],inactive
same,outcome,[9],inactive
same,outcome,PPP2CA (gene 5515),inactive
same,outcome,[10],inactive
same,outcome,[11],inactive
Cc1ncc([C@@H](CCCCCCc2ccc3c(n2)NCCC3)CC(=O)O)cn1,outcome,[5],inactive
same,outcome,[7],inactive
same,AC50,[8],14.9 µM (active)
same,outcome,[12],inactive
same,outcome,[9],inactive
same,outcome,[13],inactive
same,outcome,[2],inactive
same,outcome,[14],inactive
same,outcome,[10],inactive
same,outcome,[11],inactive
O=c1[nH]c2ccc(S(=O)CCN3CCC(Cc4ccc(F)cc4)CC3)cc2o1 (centres undefined),AC50,[1],3.71 µM (active)
same,outcome,[15],inactive
same,AC50,[3],5.31 µM (active)
same,AC50,[16],5.31 µM (active)
CCCCCCC(C)OC(=O)COc1nc(F)c(Cl)c(N)c1Cl (centres undefined),outcome,Caspase-1 (Homo sapiens),inactive
same,outcome,[4],inactive
same,outcome,[17],inactive
COC(=O)CC(=O)OC,outcome,[18],inactive
Cc1ccc(Cl)cc1,outcome,[6],inactive
Cc1ccc(C(C)(C)C)c(O)c1,outcome,[6],inactive
same,outcome,[7],inactive
O=S1(=O)CCCO1,outcome,[19],inactive
